From PubChem
HSF1 activator: HSF-1 activators, primary screen, NIH3T3-HGL cells, MG132 stress, luminescence, single point; activation, % at 9 µM; NIH3T3-HGL HSF-1 luciferase reporter, 8 h; 100% = twice DMSO control signal; actives 1.7% (n = 300,000);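 active = mean replicate activation of at least 50% with a set share of replicates each reaching 50%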;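 note: 0% = median of the neutral control wells and 100% = twice that signal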
S1P3 antag: S1P3 receptor antagonists, primary screen, cell-based; CHO S1P3 NFAT-BLA reporter, FRET fluorescence, antagonist mode; actives 0.27% (n = 170,000); AID 485, 2006; inhibition, % at 4.98 µM; Sphingosine 1-phosphate receptor 3 (Homo sapiens), Q99500;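 active = inhibition above the plate cutoff, the mean inhibition of test wells on that plate plus 3 SD, cut at about 28% in these data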;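 note: cells challenged with S1P at its EC80 of 0.8 µM; blue over green emission ratio from cleaved BLA substrate after 4 h stimulation; 0% = S1P-stimulated wells and 100% = unstimulated DMSO-only wells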
Hsp70 activator: Hsp70 transcriptional activators, primary screen, cell-based, HeLa, Hsp70 promoter luciferase, luminescence, 10 µM; HeLa Hsp70 promoter luciferase reporter; scaled: vehicle 0, proteasome-inhibitor control 100%; activation, % at 10 µM; actives 0.04% (n = 200,000);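 active = activation above the mean across all tested compounds plus 3 SD, cutoff set per campaign, cut at about 5.5% in these data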;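 note: 100% = MG132 at 30 µM as the positive control and 0% = DMSO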
S1P4 agonist: S1P4 receptor agonists, primary screen, cell-based. AID 1509, 2009. Sphingosine 1-phosphate receptor 4 (Homo sapiens), O95977. actives 0.35% (n = 220,000). activation, % at 4.98 µM. S1P4-expressing cell line, agonist reporter assay; in the data active = activation above about 11%;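 note: 0% = DMSO vehicle and 100% = reference agonist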
Target sequence (O95977 whole entry, looked up): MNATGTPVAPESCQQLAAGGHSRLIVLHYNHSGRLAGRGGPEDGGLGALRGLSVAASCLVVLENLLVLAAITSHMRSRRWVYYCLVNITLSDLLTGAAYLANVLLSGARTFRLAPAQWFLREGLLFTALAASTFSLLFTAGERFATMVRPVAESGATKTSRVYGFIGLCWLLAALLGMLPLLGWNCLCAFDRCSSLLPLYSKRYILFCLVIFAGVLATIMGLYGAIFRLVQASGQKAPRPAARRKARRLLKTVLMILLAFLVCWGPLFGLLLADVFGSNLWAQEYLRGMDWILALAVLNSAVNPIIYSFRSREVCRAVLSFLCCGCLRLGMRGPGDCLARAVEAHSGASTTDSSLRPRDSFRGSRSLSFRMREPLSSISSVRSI
S1P4 antag: S1P4 receptor antagonists, primary screen, cell-based | S1P4-expressing cells, antagonist mode, reporter read-out | Sphingosine 1-phosphate receptor 4 (Homo sapiens), O95977 | actives 0.26% (n = 220,000) | inhibition, % at 4.98 µM; in the data active = inhibition above about 29%;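 note: 0% = wells stimulated with agonist and 100% = vehicle wells without agonist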
HSF1 inhib: HSF1 inhibitors in luciferase reporter cells, primary screen, cell-based, NIH3T3, luminescence. activity change, negative = inhibition, % at 7.5 µM (by protocol). actives 0.77% (n = 300,000). NIH3T3-HGL HSE-luciferase, MG132-induced, luminescence 8 h; stronger effect = lower value;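 active = more than half of replicate wells show activity change below -50%, luminescence cut by over half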;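 note: luciferase reports HSF-1 transcriptional activity via heat shock element; 0% = median of DMSO wells and -100% = zero luminescence signal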
An asterisk follows results filed as active; . = no result shown. Shown are actives, neighbours in structure and some others; about 2.9% of the full set was active somewhere.

SMILES | HSF1 activator | S1P3 antag | Hsp70 activator | S1P4 agonist | S1P4 antag | HSF1 inhib
Cc1cc(C(=O)CSc2nc3ccccc3[nH]2)c(C)n1C | 71* | -8 | 0 | 0 | 3 | 38
COc1ccc(Cc2nnc(SCC(=O)Nc3ccc(N4CCOCC4)cc3)o2)cc1 | 61* | . | . | . | . | 13
O=C1N=C(N2CCOCC2)S/C1=C/c1ccc(-c2ccccc2Cl)o1 | 9 | . | 0 | -2 | -8 | -10
O=C(N/N=C/c1ccccc1Cl)c1ccc(F)cc1 | 56* | . | 0 | 1 | -6 | 32
COc1ccccc1C(=O)Nc1ccc(S(=O)(=O)Nc2cnc3ccccc3n2)cc1 | 0 | . | . | . | . | 5
CN1C(=O)C2(c3ccccc31)N(C)CC(c1ccccc1)C21SC(=S)N(Cc2ccco2)C1=O (stereo unspecified) | 6 | . | 0 | 0 | -12 | 1
CCOC(=O)N1CCN(C(=S)NC(=O)c2cncc(Br)c2)CC1 | -18 | -1 | 0 | 0 | -5 | -3
CCn1c(O)c(C=Nc2ccccc2)oc1=S | -72 | -7 | 0 | 0 | 4 | -67*
O=C(Nc1ccc(NC(=S)NC(=O)c2ccccc2Cl)cc1)c1cccc(Cl)c1 | 56* | . | 0 | 0 | -11 | 41
C(=N\Nc1nc2ccccc2[nH]1)/c1c[nH]c2ccccc12 | 309* | 19 | 0 | 3 | -26 | 244
CCCCCCN(C(=O)CCl)c1ccccc1 | -71 | 6 | . | -1 | 21 | -68*
COc1ccccc1NC(=O)CN1CCN(CC(=O)Nc2ccc(Cl)c(C(F)(F)F)c2)CC1 | . | -8 | 0 | 0 | -14 | .
COc1ccccc1NC(=S)N/N=C/c1ccc(O)cc1 | 81* | -16 | 0 | 2 | -2 | 40
CCC(=O)NC(c1ccc(OC)cc1)c1cc(Cl)c2cccnc2c1O (stereo unspecified) | -68 | -6 | 0 | 0 | 3 | -64*
CC(=O)C1CCCN(C(=O)c2ccc3oc(CCc4ccccc4)nc3c2)C1 (stereo unspecified) | -12 | . | . | . | . | -1
O=C(NNC(=O)C(c1ccccc1)c1ccccc1)c1ccccn1 | -23 | 14 | 0 | 2 | -12 | -26
Cc1cc([N+](=O)[O-])nn1CC(=O)NCc1ccco1 | 0 | -5 | 0 | 1 | -22 | 2
CC1Cc2ccccc2N1C(=O)CSc1ncc(-c2ccc(F)cc2)n1C (stereo unspecified) | 67* | -4 | 0 | 2 | -18 | 49
O=C(CC1(O)C(=O)Nc2ccc(Br)cc21)c1ccc2c(c1)OCO2 (stereo unspecified) | 57* | -21 | 0 | 0 | -8 | 8
CN1C(=O)c2cccc(NC(=O)CCc3ccccc3)c2C1=O | 11 | 92* | 0 | -3 | -23 | -5
O=C(CSc1nc2ccccc2[nH]1)c1ccccc1F | 57* | . | . | . | . | 18
Cc1ccc(OCCC(=O)OCC(=O)Nc2ccc(N3CCOCC3)cc2)cc1 | -70 | . | . | . | . | -61*
CCOC(=O)c1ccc(Nc2ncnc3nc[nH]c23)cc1 | -78 | . | 0 | 3 | 5 | -75*
c1ccc(-n2ncc3c(NCc4cccs4)ncnc32)cc1 | 66* | 32 | 0 | 0 | 4 | 42
NS(=O)(=O)c1ccc(CCNC(=O)c2ccncc2)cc1 | -1 | . | . | . | . | -3
SMILES | HSF1 activator | S1P3 antag | Hsp70 activator | S1P4 agonist | S1P4 antag | HSF1 inhib
CC(C)OC(=O)Cn1c(=O)oc2ccccc21 | -62 | . | 0 | -2 | 3 | -52*
O=C(OCC(=O)N1CCN(c2ccccc2)CC1)c1ccccc1NCCO | -9 | . | . | . | . | 0
O=C(NN=C1CCCC1)c1ccc(Br)cc1 | 16 | . | . | . | . | -5
C=CCn1c(=O)c2ccccc2n2c(SCc3c(C(=O)OCC)oc4ccccc34)nnc12 | -6 | -14 | . | . | . | -1
Cc1cc2ncn(/N=C/c3ccc([N+](=O)[O-])s3)c2cc1C | 25 | -2 | 0 | 0 | -2 | 14
CCOC(=O)NC(=S)Nc1c(C)n(C)n(-c2ccccc2)c1=O | -4 | -6 | 0 | 1 | -7 | 2
Cc1ccc(OCC(=O)NC(=S)Nc2ccc3c4c(cccc24)CC3)cc1 | 16 | 3 | 0 | 0 | 2 | -11
COc1ccc(C(=O)N2CCCC(c3nc(-c4cccs4)no3)C2)cc1 (stereo unspecified) | 59* | -8 | 0 | 3 | 5 | 12
Cc1ccc(S(=O)(=O)NCCc2cccs2)cc1 | -10 | 1 | . | 1 | 3 | -5
c1coc(-c2nc3nc4ccccc4nc3n2CC2CCCO2)c1 (stereo unspecified) | 56* | . | 0 | 3 | -28 | 15
COC(=O)c1cc(OC)c(OC)cc1NC(=S)N1CCCC1 | 62* | 2 | 0 | 4 | -20 | 26
Cc1ccc(NC(=O)[C@@H](C)NC(=O)[C@@H]2Cc3ccccc3CN2)cc1 | -64 | . | . | . | . | -55*
CC(C)(C)c1ccc(C(=O)Nc2ccc(F)cc2)s1 | 78* | 7 | . | 2 | -17 | 34
COc1ccc(N(CC(=O)NCc2ccc(F)cc2)C(=O)Cn2nnc(-c3ccc(C)o3)n2)cc1OC | -90 | . | . | . | . | -87*
COc1ccc(-c2c(C)c3cc(O)ccc3oc2=O)cc1OC | 67* | . | . | . | . | 26
CCOC(=O)c1nnn2c1nc(Nc1cccc(C(F)(F)F)c1)c1ccccc12 | 11 | -18 | . | 1 | 2 | -2
O=C(Nc1ccc(F)cc1F)c1cc2nc3c(c(C(F)(F)F)n2n1)CCCC3 | -62 | 6 | 0 | 2 | -14 | -55*
CCOc1cc(/C=C2/NC(=O)N(Cc3ccccc3F)C2=O)ccc1O | 86* | . | 0 | 0 | 3 | 59
Cc1cc(C)c(-c2csc(NC(=O)C3=COCCO3)n2)c(C)c1 | -6 | . | . | . | . | -4
COc1ccc(C(=O)N2CCN(c3ccccc3)CC2)cc1S(=O)(=O)N1CCOCC1 | 1 | . | . | . | . | -4
O=c1c2ccccc2sc2ccc(C#CC3(O)CCCCC3)cc12 | -94 | . | . | . | . | -92*
COc1cc(/C=C2\NC(=S)NC2=O)ccc1OCc1cccc(C(=O)O)c1 | -17 | . | . | . | . | -12
Cc1ccc([N+](=O)[O-])cc1NC(=O)CSc1nnc(C)n1CC1CCCO1 (stereo unspecified) | 30 | . | . | . | . | 6
